The list is not random: actives were taken first. Their share in the collection is about 1.6%.
KCNQ2 inh – rat KCNQ2 potassium channel inhibitors, primary screen, cell-based, CHO-K1, FluxOR thallium flux, B-score | Potassium voltage-gated channel subfamily KQT member 2 (Rattus norvegicus), O88943 | 20 min; stronger effect = lower value | B-score at 10 µM | 310,000 compounds, 1.1% hits;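 active = fluorescence ratio B-score at most minus 3 library SDs, with starting brightness B-score within 2 library SDs, cut at about -5.5 in these data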
Target sequence (O88943 whole entry, looked up): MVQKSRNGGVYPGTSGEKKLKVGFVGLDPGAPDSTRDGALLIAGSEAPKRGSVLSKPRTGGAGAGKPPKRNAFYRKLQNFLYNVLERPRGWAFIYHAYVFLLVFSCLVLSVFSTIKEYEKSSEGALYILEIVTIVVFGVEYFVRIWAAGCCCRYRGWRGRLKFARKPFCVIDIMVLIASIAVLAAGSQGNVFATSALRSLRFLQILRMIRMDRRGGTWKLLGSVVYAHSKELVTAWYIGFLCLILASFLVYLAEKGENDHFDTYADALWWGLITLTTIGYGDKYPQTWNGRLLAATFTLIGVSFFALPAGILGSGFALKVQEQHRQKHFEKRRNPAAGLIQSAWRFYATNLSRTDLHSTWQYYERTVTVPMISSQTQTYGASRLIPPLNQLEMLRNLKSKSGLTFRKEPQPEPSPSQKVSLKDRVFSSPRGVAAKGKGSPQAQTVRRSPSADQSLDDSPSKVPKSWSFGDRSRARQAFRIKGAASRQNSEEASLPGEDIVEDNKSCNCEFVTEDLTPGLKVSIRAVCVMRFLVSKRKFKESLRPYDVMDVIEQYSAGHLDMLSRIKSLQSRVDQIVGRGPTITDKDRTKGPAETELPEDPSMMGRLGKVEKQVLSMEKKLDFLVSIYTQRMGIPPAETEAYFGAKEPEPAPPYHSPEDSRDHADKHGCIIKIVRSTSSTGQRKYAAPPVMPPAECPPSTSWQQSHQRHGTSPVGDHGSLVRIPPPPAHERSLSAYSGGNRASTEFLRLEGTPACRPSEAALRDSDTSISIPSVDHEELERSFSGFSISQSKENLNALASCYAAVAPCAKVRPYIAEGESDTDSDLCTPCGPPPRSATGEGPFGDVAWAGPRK
KCNQ2 enhance – potentiators of rat KCNQ2 potassium channel | B-score at 10 µM | CHO-K1 KCNQ2, FluxOR thallium flux fluorescence; stronger effect = higher value | 310,000 compounds, 0.54% hits;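 active = fluorescence ratio B-score at least 3 SD of library B-scores, with initial fluorescence B-score within 3 of them, cut at about 5.3 in these data; same plate scores as AID 2156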;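 also: B-score of peak minus minimum over baseline fluorescence ratio after K+ and Tl+ stimulus; positive B-score means potentiation of KCNQ2 with more thallium influx and brighter signal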
KCNQ2 block conf – rat KCNQ2 potassium channel inhibitors, confirmation, cell-based, thallium flux. KCNQ2-expressing cells, inhibition; stronger effect = lower value. activity change, negative = inhibition, % at 10 µM. 1,000 compounds, 57% hits. shares compounds with KCNQ2 inh;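 also: 0% = vehicle wells and values are ratio percent relative to vehicle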
KCNQ1 spec – human KCNQ1 channel inhibition, counter-screen for KCNQ2 inhibitor project, cell-based, FluxOR thallium flux; 1,000 compounds, 15% hits; KCNQ1-expressing cells, FluxOR thallium flux fluorescence; stronger effect = lower value; activity change, negative = inhibition, % at 10 µM; shares compounds with KCNQ2 inh; AID 493026, 2011;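 active = activity change at least 3 SD of negative controls below their mean in both duplicate wells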;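 also: CHO cells stably transfected with KCNQ1 and depolarized by potassium stimulus; peak minus minimum fluorescence over baseline after thallium addition; 0% = vehicle negative control and -100% = blank without thallium stimulus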
CHO Tl ctr – thallium flux change in parental CHO cells, counter-screen for KCNQ2 inhibitor project; 1,000 compounds, 14% hits; stronger effect = lower value; shares compounds with KCNQ2 inh; activity change, % at 10 µM;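 also: 0% = vehicle negative controls with stimulus buffer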
KCNQ2 patch conf – rat KCNQ2 channel inhibitors, confirmation, cell-based, automated patch clamp, single concentration; KCNQ2-expressing cells, automated patch clamp current; calls only at 10 µM; shares compounds with KCNQ2 inh; 550 compounds, 49% hits
* hit, by the source's call. Unless noted, no rule for the calls is given here.

`Cc1cc(Cl)c2oc(C(=O)N3CCN(c4cccc(C)n4)CC3)c(C)c2c1` gave KCNQ2 inh inactive.
`Cc1ccc(CNC(=O)CCCC(=O)c2ccccc2)cc1` gave KCNQ2 inh inactive.
For Cc1cccc(N(C(=O)c2ccco2)C(C(=O)NC2CCCC2)c2ccco2)c1C (stereo not given) the results were KCNQ2 inh inactive.
Screening COc1cc(-c2cc(C(=O)Nc3ccc(O)cc3)c3ccccc3n2)cc(OC)c1OC returned KCNQ2 inh -7.67*, KCNQ2 enhance -7.67, KCNQ2 block conf -29.5%*, KCNQ1 spec inactive, CHO Tl ctr inactive and KCNQ2 patch conf active.
`CC(=O)Nc1cccc(NC(=O)C(=O)NCC(c2ccco2)N2CCc3ccccc32)c1` (stereo not given) gave KCNQ2 inh inactive and KCNQ2 enhance 0.15.
O=C(c1ccccc1)c1ccc2nc(-c3ccco3)c(-c3ccco3)nc2c1 was read as KCNQ2 inh -7.7*, KCNQ2 enhance -7.7, KCNQ2 block conf inactive, KCNQ1 spec inactive and CHO Tl ctr inactive.
O=C(CCNC(=O)C1CCN(S(=O)(=O)c2ccccc2)CC1)NCc1ccc(Cl)c(Cl)c1 was read as KCNQ2 inh inactive.
Nn1c(COc2ccc(Cl)cc2)nc2ccccc2c1=O was read as KCNQ2 inh inactive and KCNQ2 enhance 1.06.
`O=C(CSc1nnc(-c2ccccn2)o1)Nc1ccccc1F` gave KCNQ2 inh inactive.
`CN(CC(=O)NCCCc1ccccc1)Cc1ccc(Br)cc1` gave KCNQ2 inh inactive.
Cc1occc1C(=O)N1CCCC(N2CCN(c3ccccc3F)CC2)C1 (stereo not given) was read as KCNQ2 inh inactive.
For Cc1c(C)n(C(=O)CSc2nc3ccccc3[nH]2)c2ccccc12 the results were KCNQ2 inh -10.7*, KCNQ2 enhance -10.7, KCNQ2 block conf -30.0%*, KCNQ1 spec inactive, CHO Tl ctr inactive and KCNQ2 patch conf inactive.
CSc1ccccc1OCc1cc(C(=O)N2CCC(Oc3cccnc3)CC2)no1 was read as KCNQ2 inh inactive and KCNQ2 enhance 0.24.
`Cc1ccc(C(=O)c2c(NC(=O)c3ccccc3C)sc(C)c2C)cc1` gave KCNQ2 inh -10.6*, KCNQ2 enhance -10.6, KCNQ2 block conf -27.5%*, KCNQ1 spec inactive, CHO Tl ctr inactive and KCNQ2 patch conf inactive.
Screening Cc1ccc2c(CN3CCCc4ccccc43)cc(=O)oc2c1C returned KCNQ2 inh inactive.
Screening CCOC(=O)C1CCCCN1Cc1ccc(-c2ccccc2)cc1 (stereo not given) returned KCNQ2 inh inactive.
`O=C(CCN1CCc2ccccc2C1)c1ccc2c(c1)OCCO2` gave KCNQ2 inh -8.33*, KCNQ2 enhance -8.33, KCNQ2 block conf -15.5%*, KCNQ1 spec inactive, CHO Tl ctr inactive and KCNQ2 patch conf active.
`CCOc1cc(CNCc2ccccc2)ccc1OCc1ccc(Cl)cc1` gave KCNQ2 inh inactive.
Screening COc1cc(-c2cc(C(=O)Nc3ccccc3N3CCOCC3)c3ccccc3n2)cc(OC)c1OC returned KCNQ2 inh -7.79*, KCNQ2 enhance -7.79, KCNQ2 block conf -31.0%*, KCNQ1 spec inactive, CHO Tl ctr inactive and KCNQ2 patch conf active.
Screening Cc1nc2scc(-c3ccccc3)c2c(=O)n1N returned KCNQ2 inh inactive and KCNQ2 enhance 0.36.
COc1ccc(/C=N/NC(=O)c2cccnc2)cc1O was read as KCNQ2 inh -7.25*, KCNQ2 enhance -7.25, KCNQ2 block conf inactive, KCNQ1 spec inactive and CHO Tl ctr inactive.
For O=C(COC(=O)/C(=C/c1cccs1)c1cccs1)NC(c1ccccc1)c1ccccc1 the results were KCNQ2 inh -8.64*, KCNQ2 enhance -8.64, KCNQ2 block conf inactive, KCNQ1 spec inactive and CHO Tl ctr inactive.
For C=CCn1c(=O)c2ccccc2n2c(SCC(C)=O)nnc12 the results were KCNQ2 inh inactive and KCNQ2 enhance 1.47.
Screening Cc1cccc(COCC(Cc2ccccc2)N2CCN(C(=O)c3cccc(Cl)c3)CCC2=O)c1 (stereo not given) returned KCNQ2 inh inactive.
O=C(COc1ccc(Cl)cc1)N(Cc1ccccc1)c1ccccn1 was read as KCNQ2 inh -9.06*, KCNQ2 enhance -9.06, KCNQ2 block conf inactive, KCNQ1 spec inactive and CHO Tl ctr inactive.
`CC(C)(CNC(=O)c1ccc(-c2cccc(C(F)(F)F)c2)o1)N1CCOCC1` gave KCNQ2 inh inactive.
COc1ccc(-c2nc3ccccc3[nH]2)cc1 was read as KCNQ2 inh inactive.
`Cc1ccc(C(=O)Nn2cnnc2)cc1` gave KCNQ2 inh inactive and KCNQ2 enhance 0.64.
For CC12CC3CC(C)(C1)CC(C(=O)N1CCN(C(=O)C4CCCO4)CC1)(C3)C2 (stereo not given) the results were KCNQ2 inh inactive and KCNQ2 enhance 0.51.
`CC(C)c1nc(N2CCN(C(=O)c3ccco3)CC2)c2c3c(sc2n1)CCCC3` gave KCNQ2 inh -8.69*, KCNQ2 enhance -8.69, KCNQ2 block conf inactive, KCNQ1 spec inactive and CHO Tl ctr inactive.
`Cc1nnc2n(-c3ccccc3)c(=O)c3c4c(sc3n12)COC(C(C)C)C4` (stereo not given) gave KCNQ2 inh inactive and KCNQ2 enhance 0.2.
`Cc1cc(C)c(OCC(O)CN2CCN(c3ccccn3)CC2)c(C)c1` (stereo not given) gave KCNQ2 inh inactive.
For Cc1nc(NC(=O)c2ccccc2)sc1-c1csc(Nc2cccc(F)c2)n1 the results were KCNQ2 inh inactive and KCNQ2 enhance 0.54.
Screening Cc1ccc(SCC(=O)N2c3ccccc3Sc3ccccc32)cc1 returned KCNQ2 inh -6.61*, KCNQ2 enhance -6.61, KCNQ2 block conf inactive, KCNQ1 spec inactive and CHO Tl ctr inactive.
`CCCn1c(CNC(=O)Cc2ccccc2)nc2ccccc21` gave KCNQ2 inh -6.74*, KCNQ2 enhance -6.74, KCNQ2 block conf inactive, KCNQ1 spec inactive and CHO Tl ctr inactive.
C=CCn1c(NCc2ccc(OC)cc2)nc2ccccc21 was read as KCNQ2 inh inactive.
`CCOC(=O)C1CCCN(CC(O)COCc2ccccc2OC)C1` (stereo not given) gave KCNQ2 inh inactive.

Compound activity (PubChem)
